Data: PubChem BioAssay (NCI)
About 83,000 compounds went through this panel and 20% of them were active in at least one assay; those are over-represented in the sample as a whole.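 Treatment: one concentration, 48 hours, 96-well format. Scoring: percent growth, with anything below 10 considered active.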 Active and inactive are the calls of the source.

test system: LOX IMVI melanoma; experiment: NCI-60 one-dose screen, 48 h (100 = growth as untreated, 0 = no growth, -100 = all killed); conditions: 10 µM
Description: Growth inhibition of the LOX IMVI human tumor cell line is measured as a screen for anti-cancer activity. Cells are grown in 96 well plates and exposed to the test compound for 48 hours. Compounds are tested at a single concentration, which is 10^-5 M for most compounds. The reported endpoint is percent growth (GI% or GIPRCNT), where numbers from 0 - 100% represent growth inhibition, and numbers from -100% - 0 represent cell death. For example, a value of 40 represents 60% growth inhibition. A value of 0 means no net growth occurred over the course of the experiment. A value of -40 indicates 40% of cells at the beginning of the experiment died by the end of the experiment. A value of -100 means all cells are dead at the end of the experiment.
NCI-60 Human Tumor Cell Lines Screen was performed using the standard one-dose NCI protocol, which is described in more detail at https://dtp.cancer.gov/discovery_development/nci-60/default.htm.
Compounds with GIPRCNT values below 10 were considered active. Activity score was based on GIPRCNT using the following formula: […]
Score is 0 for GIPRCNT values of 100 or above, 50 for GIPRCNT values of 0, and 100 for GIPRCNT values of -100.

Q: For `CCOC(=O)Nc1cc2c(c(N)n1)N=C(c1ccccc1)CO2`, which growth is on record?
A: 28.5% (inactive)

Q: With `O=c1[nH]cc(Cl)cc1O` as the compound, how does the growth read?
A: 65.5% (inactive)

Q: `COC(=O)c1cccnc1` was tested. Which growth did it give?
A: 95.6% (inactive)

Q: `O=C(O)c1ccnc(Br)c1` was tested. Which growth did it give?
A: 107% (inactive)

Q: `CCOc1ccc(I)cc1` was tested. Which growth did it give?
A: 100% (inactive)

Q: `N#CC1(Nc2ccc3c4c(cccc24)CC3)CCCCC1` was tested. Which growth did it give?
A: 97.6% (inactive)

Q: Which growth does the source give for `Oc1ccccc1-c1nnco1` here?
A: 87.7% (inactive)

Q: How did the growth turn out when `OCc1cccc2ccccc12` was run?
A: 102% (inactive)

Q: `COC(=O)c1ccccc1N(C)C` was tested. Which growth did it give?
A: 94.5% (inactive)

Q: Which growth does the source give for `O=S(=O)(O)C(Nc1ccccc1)c1ccccc1` (stereo not given) here?
A: 93.8% (inactive)

Q: `CC1=C(/C=C/C(C)=C/C=C/C(C)=C/CO)C(C)(C)CCC1` was tested. Which growth did it give?
A: 94.7% (inactive)

Q: With `CC(C)C(C#N)(C(C)C)C(C)C` as the compound, how does the growth read?
A: 112% (inactive)

Q: How did the growth turn out when `Cc1cc(OCCO)cc(C)c1Cl` was run?
A: 98% (inactive)

Q: For `CC(=O)N(C)c1ccc([N+](=O)[O-])cc1`, which growth is on record?
A: 98.4% (inactive)

Q: For `O=C(CN1CCNCC1)N1CCOCC1`, which growth is on record?
A: 98.4% (inactive)

Q: With `CC1(c2ccccc2)NC(=O)NC1=O` (stereo not given) as the compound, how does the growth read?
A: 109% (inactive)

Q: For `CCO/C=C1\SC(=S)N(c2cccc(C)c2)C1=O`, which growth is on record?
A: 104% (inactive)

Q: How did the growth turn out when `Cc1cc(/C=C/c2ccc3cc(N(C)C)ccc3[n+]2C)c(C)n1-c1ccccc1` was run?
A: -38% (active)

Q: How did the growth turn out when `O=[N+]([O-])c1cccc(N=Nc2ccc(O)cc2O)c1` was run?
A: 81.1% (inactive)

Q: Which growth does the source give for `CCS(=O)(=O)c1cc(=O)[nH]c(=O)[nH]1` here?
A: 101% (inactive)

Q: Which growth does the source give for `CC(=O)NCc1cc(C)c(C)cc1C` here?
A: 98.6% (inactive)

Q: `CC(=O)NC(N)=S` was tested. Which growth did it give?
A: 102% (inactive)

Q: `O=C(c1ccccc1)C1CCC1` was tested. Which growth did it give?
A: 106% (inactive)

Q: With `O=[N+]([O-])c1ccccc1S(=O)c1ccccc1[N+](=O)[O-]` as the compound, how does the growth read?
A: 70% (inactive)

Q: For `CCCNC(=O)c1ccc(S(N)(=O)=O)cc1`, which growth is on record?
A: 98.9% (inactive)

Q: `COc1cc2nc3cc([N+](=O)[O-])ccc3c(Cl)c2cc1OC` was tested. Which growth did it give?
A: 105% (inactive)

Q: How did the growth turn out when `Cc1ccc(N)cc1[N+](=O)[O-]` was run?
A: 101% (inactive)

Q: How did the growth turn out when `CCC(=O)Oc1ccc(OC)cc1` was run?
A: 105% (inactive)

Q: `NC(N)=Nc1cc2ccccc2c2ccccc12` was tested. Which growth did it give?
A: 74.9% (inactive)

Q: Which growth does the source give for `CCCCCCCCO` here?
A: 105% (inactive)

Q: `CC(=O)Nc1c(C)cc(C)cc1C` was tested. Which growth did it give?
A: 96.9% (inactive)

Q: For `N#Cc1c(N)sc(=S)c2c1CCCC2`, which growth is on record?
A: 99.4% (inactive)

Q: With `COc1cc(CN)ccc1O` as the compound, how does the growth read?
A: 89.8% (inactive)

Q: `O=C(CS)Nc1ccc2ccccc2c1` was tested. Which growth did it give?
A: 86.7% (inactive)

Q: `NCCC(=O)c1ccc(Cl)cc1` was tested. Which growth did it give?
A: 106% (inactive)

Q: For `S=C1NCc2cncnc2N1`, which growth is on record?
A: 104% (inactive)

Q: For `Cc1ccc(C(=O)NC2c3ccccc3Oc3ccccc32)cc1`, which growth is on record?
A: 45% (inactive)

Q: With `C[C@]12CC[C@@H]3c4ccc(OCC(=O)O)cc4CC[C@H]3[C@@H]1CCC2=O` as the compound, how does the growth read?
A: 86% (inactive)

Q: Which growth does the source give for `COC(=O)/C=C\C(=O)OC` here?
A: 102% (inactive)

Q: `C=CCNc1ccccc1` was tested. Which growth did it give?
A: 93.7% (inactive)
